Hits are enriched below; roughly 7.8% of the tested compounds scored in any of these assays.
MARV entry inh: Marburg virus entry inhibition | Marburg virus pseudotyped entry inhibition, cell reporter | Potency, µM (highest dose often 37.8 µM), inactives show at the top dose activity change, negative = inhibition, usual class: inhibitors | 300,000 compounds, 1.8% hits; calls by dose curve; tested in HEK293 cells; also: potency is read from the fitted curve at half-maximal effect
VACV Venus inh: inhibitors of vaccinia virus (Venus reporter). Vaccinia virus Venus reporter expression, fluorescence. Potency, µM (highest dose often 36.5 µM), for inactives: at the top dose activity change, negative = inhibition, hits mostly inhibitors. 330,000 compounds, 0.46% hits. AID 720580; calls by dose curve; tested in A549 cells; also: potency is read from the fitted curve at half-maximal effect; nearly all actives have a fitted effect of over 30% in size
LASV entry inh: Lassa virus entry inhibition; Lassa virus pseudotype entry inhibition, cell reporter; 300,000 compounds, 1.2% hits; Potency, µM (titrated, usually from 37.9 µM), without a hit: top-dose activity change, negative = inhibition, most hits filed as inhibitors; AID 540256; calls by dose curve; tested in HEK293 cells; also: potency is read from the fitted curve at half-maximal effect; nearly all actives have a fitted effect of over 50% in size
HCV inh: inhibitors of hepatitis C virus infection; 340,000 compounds, 3.4% hits; Potency, µM (titrated, usually from 41.8 µM), for inactives: at the top dose activity change, negative = inhibition, hits mostly inhibitors; Huh7.5.1 HCVcc-Cre infection, luciferase reporter, 44 h; active = well fitted inhibition curve with a large enough effect; inconclusive = small, poorly fitted or top-dose-only effect, or another doubt; inactive = no such curve, though single readings can be large or run the other way; also: potency is read from the fitted curve at half-maximal effect
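Infectious HCV cell culture screen: compound-treated cells (1,000/well, pre-plated 4 h) are infected with HCVcc-Cre at roughly 0.5 moi and grown 44 h. Infection is quantified by luciferase signal after 15 min substrate incubation at room temperature.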
HCMV antiviral: blocks human cytomegalovirus replication. HFF cells, HCMV-luciferase reporter, 72 h; active compounds read low. activity change, negative = inhibition, % at 57.5 µM. 410,000 compounds, 4.5% hits. AID 1259415; in the data active = activity change below about -60%; inconclusive = no clear call, values can overlap the other calls; inactive = above about -39%
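Two-dose cell screen: HFF monolayers treated with compounds and infected with luciferase-expressing HCMV at 1 PFU/cell, 72 h at 37C, then lysed for luciferase measurement.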
Vaccinia mCherry: inhibitors of vaccinia virus infection (mCherry reporter signal); Vaccinia virus mCherry reporter infection, fluorescence; Potency, µM (top dose mostly 36.5 µM), inactives show top-dose activity change, negative = inhibition, most hits filed as inhibitors; 310,000 compounds, 0.63% hits; AID 720579; calls by dose curve; tested in A549 cells; also: potency is read from the fitted curve at half-maximal effect; nearly all actives have a fitted effect of over 35% in size
An asterisk follows results filed as active; i = inactive; ? = inconclusive; / = not tested or not shown; ! = not confirmed by another sample; [ ] = another dose, or the depositor's remark. % is scaled to controls: 0 for no effect and ±100 for the full control effect.

SMILES	MARV entry inh	VACV Venus inh	LASV entry inh	HCV inh	HCMV antiviral	Vaccinia mCherry
C[C@@H]1[C@@H](c2ccccc2)Oc2c(Cl)cccc2S(=O)(=O)N1Cc1cccc(F)c1	/	/	-0.6%[46.1 µM]	/	/	/
CC(=O)c1c(C)[nH]c(C(=O)C(C)Sc2nnc(NC3CC3)s2)c1C (stereo unspecified)	?	-19.7%	?	10µM*	5.8	-14.0%
CCOC(=O)c1ccc(NC(=O)c2cnc(N3CCCC3)nc2C)cc1	/	1.0%	2.0%[46.1 µM]	/	-12.1	12.0%
COc1ccc(NC(=O)Cn2nc(-c3ccccc3)c3cnc4ccc(C)cc4c32)cc1	/	-8.7%	-19.8%[46.1 µM]	/	47.3	-14.6%
Cc1c(CC(=O)N2CCCCC2)c(=O)oc2cc(O)ccc12	11.0%[46.1 µM]	2.6%	22.4%[46.1 µM]	/	-1.3	7.3%
CC(C)CC(=O)Nc1nc(-c2ccc(S(=O)(=O)N3CCOCC3)cc2)cs1	-10.2%	-7.8%	?	?	-38.5	-1.5%
Cc1cc(C(=O)CCl)c(C)n1CCc1ccccc1	?	8.9%	?	8.91µM*	-100.4*	-13.7%
CCNC(=S)NNC(=O)c1ccccn1	?	?	?	-9.5%	51.3	?
COC(=O)[C@]1(Cc2ccccc2)N[C@H](c2ccc(-c3ccc(F)cc3)cc2)[C@@H]2C(=O)N(C)C(=O)[C@@H]21	/	?	/	11.2µM*	2.5	-16.2%
CCOc1ccc(OCC)c(NC(=O)CSc2nc3c(c(=O)n(C)c(=O)n3C)n2C(C)C)c1	?	-20.1%	?	10µM*	-62.5*	-24.5%
CC1CCCN(S(=O)(=O)c2cc(C(=O)NCc3ccco3)ccc2Cl)C1 (stereo unspecified)	/	/	/	?	-13.4	/
O=c1c2sc3ccccc3c2n(Cc2cccc(F)c2)c(=O)n1CCc1ccccc1	?	3.4%	?	/	27.5	-2.7%
CN1CCN(c2oc(COc3ccc(-c4ccccc4)cc3)nc2C#N)CC1	?	-17.0%	-14.3%	5.01µM*	28.4	-6.6%
CCOC(=O)c1c(C)[nH]c(C)c1S(=O)(=O)N1CCC(C(=O)NCc2ccc(F)cc2)CC1	/	-19.8%	-12.6%[46.1 µM]	/	-5.6	-10.9%
CCN(CC)S(=O)(=O)c1cc(NC(=O)CSCc2c(C)noc2C)ccc1C	?	-2.6%	2.82µM*	?	-17.2	-6.1%
COc1cccc(CNC(=O)c2c(OC)cc(=O)n3c2CCN(C(=O)c2ccccc2Cl)CC3)c1	/	-7.7%	/	/	/	i
O=[N+]([O-])c1cc([N+](=O)[O-])c(Oc2cccnc2Br)cc1NN1CCCCC1	/	?	/	-4.6%	13.3	12.6µM*
COc1ccc2c(CNCc3cccs3)c(C(=O)O)n(Cc3ccccc3F)c2c1	/	-5.9%	-12.7%[46.1 µM]	/	16.1	-5.4%
COc1ccc(-c2nc3cnccn3c2NCc2ccccc2)cc1SC1CCCCC1	/	-21.1%	/	10µM*	/	?
O=C(OCc1cccnc1)C1=Cc2ccccc2OC1	-24.4%[46.1 µM]	-2.7%	1.0%	2.7%	-103.1*	-5.5%
COc1ccc(-n2c(SCC(=O)NCC3CCCO3)nc3ccccc3c2=O)cc1Cl (stereo unspecified)	/	-18.6%	/	/	-67.5*	i
[2H]c1c([2H])c([2H])c(C(=O)c2sc(N3CCCCCC3)nc2-c2ccccc2)c([2H])c1[2H]	?	-12.4%	-11.3%	22.4µM*	-11.8	/
Nn1c(SCc2cccc(Oc3ccccc3)c2)nnc1C(F)(F)F	?	-13.1%	0.4%	14.0%	-72.7*	i
CCn1c2ccccc2c2cc(NC(=O)c3cccc([N+](=O)[O-])c3C)ccc21	?	?	-28.0%	3.98µM*	?	?
CCN1C(=O)C=CC1=O	28.2µM*!	/	7.4%	/	/	/
SMILES	MARV entry inh	VACV Venus inh	LASV entry inh	HCV inh	HCMV antiviral	Vaccinia mCherry
CCOC(=O)c1cccc(NC(=O)/C=C/c2ccc3c(c2)OCO3)c1	?	?	?	12.6µM*	-10.9	-23.2%
CCn1cc(C(=O)NCc2ccccc2Cl)c(=O)c2cc(S(=O)(=O)N3CCCCC3)ccc21	-2.6%[46.1 µM]	-0.7%	0.1%[46.1 µM]	/	18.9	i
NCCc1nnc(SCc2ccc(Cl)cc2)o1	-3.5%[46.1 µM]	-9.8%	17.5%[46.1 µM]	/	-3.5	-9.8%
Cc1cnc(C)c(-c2cccc3c2OC(CNC(=O)/C=C/c2ccc(F)c(F)c2)C3)n1 (stereo unspecified)	/	-4.3%	/	/	/	-15.1%
Cc1cccc2cc3c(N)c(C#N)sc3nc12	?	-7.9%	-17.7%	?	-63.5*	3.5%
COc1ccc(OC)c(C(c2nnnn2C2CCCC2)N2CCN(c3ccccc3F)CC2)c1 (stereo unspecified)	10µM*	-22.2%	?	?	-2.4	/
Cc1cc(N/N=C/c2ccc(F)cc2)nc(NCc2ccccc2)n1	?	-18.4%	?	11.2µM*	5.1	?
CCn1c(=O)cc(SCC(=O)NCc2ccc(C)cc2)c2ccccc21	-2.3%[46.1 µM]	-3.3%	-13.8%[46.1 µM]	-26.4%	8.8	-8.8%
Cc1ccccc1-c1nc(CNC(=O)NC2CCCCC2)c(C)o1	/	-0.9%	-7.2%[46.1 µM]	/	4.7	-12.4%
O=C(NCCc1ccccc1)c1cnn(-c2ccc(F)cc2)c1-n1cccc1	/	-7.4%	-2.4%[46.1 µM]	/	-25.9	-6.5%
CC(=O)c1cccc(S(=O)(=O)N2CCN(CCOc3ccccc3)CC2)c1	/	/	/	?	-61.3*	/
Cc1cc2oc(=O)cc(C)c2cc1NC(=O)CCC(=O)O	17.6%	-8.2%	-9.4%	-25.0%	5.2	-16.2%
CCCCCCN(C(=O)CCCCCN1C(=O)NC(c2ccc(-c3ccccc3)cc2)C(C(=O)OCc2ccccc2)=C1C)C(C(=O)NCCCC)c1ccc(OCC(=O)OC)c(C(=O)OC)c1 (stereo unspecified)	/	/	/	/	-3.0	/
S=C(Nc1ccccc1)N1CCOCCOCCN(C(=S)Nc2ccccc2)CCOCCOCC1	5.62µM*	-18.8%	16.5%	-4.1%	20.4	i
COC(=O)c1cc(CNC(=O)c2ccc(S(=O)(=O)N(C)c3ccccc3)cc2)ccc1OC	-7.9%	-21.8%	-16.0%	3.98µM*	-1.9	-7.1%
COc1ccc2cc(CNc3ccccc3)c(=O)n(CC(=O)Nc3ccc(C)cc3C)c2c1	/	-16.6%[7.34 µM]	?	/	-32.9	-15.9%[7.34 µM]
COc1ccc(/C=C2\Sc3ccc(C(=O)N4CCN(Cc5ccccc5)CC4)cc3N(C)C2=O)cc1OC	/	/	/	3.55µM*	-83.1*	/
Cc1cccc(CNc2nc3cnc(-c4ccc(F)cc4)cc3n2C)c1	/	/	/	/	-3.3	/
CCOC(=O)C1(CCc2ccccc2)CCN(Cc2ccc(C(=O)OC)cc2)CC1	/	/	/	-16.5%	-10.4	/
Cc1ccccc1NC(=O)CSc1cn(CC(=O)N(C(C)C)C(C)C)c2ccccc12	/	-7.5%	1.3%[46.1 µM]	/	?	1.0%
O=C(CCS(=O)(=O)c1ccccc1)N(CCCN1CCOCC1)c1nc2ccccc2s1	?	-25.5%	?	?	69.6	-14.1%
C=CCSc1nc2ccccc2n1C(=O)/C=C/c1ccc(OC)c(OC)c1	?	/	8.2µM*	?	-102.7*	/
